These results are taken from ChEMBL document CHEMBL4513216, “Probing the Open Global Health Chemical Diversity Library for Multistage-Active Starting Points for Next-Generation Antimalarials” (ACS Infect Dis, 2020).

The campaign covered roughly 69,000 compounds. About 8,600 (12%) showed an effect of 50% or more. This excerpt belongs to a sample that is enriched for strong results.

The assay concerns Plasmodium berghei. Put plainly: Screen against P. berghei liver stage (PbLuc), transformed with Luciferase, at 10uM. Type of assay: functional, HepG2. To be noted: tested at 10 uM.
For `O=C(NCCCN1CCOCC1)Nc1cnc2cc(Cl)ccc2c1O`, the INHIBITION came out at 35.8%. Turning to `CN1CCC(N(Cc2ccco2)S(=O)(=O)c2cc(Br)ccc2Br)CC1`, the INHIBITION stood at 69.8%. For the compound `CS(=O)(=O)CCN1CCCC1c1noc(C2CC2)n1` (stereo not given), the INHIBITION is reported as -38.2%.

Consider `N[C@H]1c2ccccc2C[C@@H]1NC(=O)C1CCN(Cc2ccco2)CC1`, for which the INHIBITION is -13.6%.

Take `COc1ccc(NC(C)c2nnnn2-c2ccccc2)cn1` (stereo not given): the INHIBITION is given as 18.3%.

With `CN(CC1CC1)c1ccc2ccc(C(=O)NCCc3ccccc3)cn12`, the INHIBITION is listed as 38.3%.

For the compound `CS(=O)(=O)N1CC2(CCN(CC3CCCCC3)C2)Cc2ccccc21` (stereo not given), the INHIBITION was 48.2%. For `Cc1ccc(CN2C[C@H]3OC(=O)N(Cc4ccccn4)[C@H]3C2)o1`, the INHIBITION came to 22.9%. For `Cc1noc(CN2CCC(Cc3ccc(F)cc3)CC2)n1` the value was 57.2%. For `CC(O)CN1CCC(CN(C)CC(=O)NC2CCOCC2)CC1` (stereo not given), the INHIBITION was found to be -8.31%. For `CCc1nnc(N2C[C@@H](NC(C)=O)[C@H](c3ccc(C)o3)C2)s1` the value was 44.3%; for `CCCNC(=O)CNc1cc(C#N)ccc1OCC`, 60.5%. For `CCCn1cc(NC(=O)c2ccc(S(=O)(=O)CC)cc2)ccc1=O` the value was 60.3%. For `COc1cccc(Cn2ncnc2COC(C)C)c1`, the INHIBITION is given as -16.1%. `Cc1ccc(-c2cc(C(=O)N(C)Cc3noc4c3CCCC4)[nH]n2)o1`: the INHIBITION came to 34.5%. In the case of `CCc1nccn1C1CCCN(C(=O)c2ccn(C)c(=O)c2)C1` (stereo not given), the INHIBITION is listed as 2.9%. As to `CCn1cc(NC(=O)NCc2ccc3c(c2)OCO3)cn1`, the INHIBITION stood at -25.9%. For `O=C(CN1CCc2cncnc2C1)NC(c1ccccc1)C1CC1` (stereo not given) the value was 24.4%. For `O=C(Nc1ccc(CCN2CCOCC2)cc1)C1CCCC1`, the INHIBITION came to -7.85%. As for `CN(C)CCNC(=O)CCn1ncc2c(Cl)cccc21`, the INHIBITION turned out to be 55.7%. In the case of `Cc1ccc(CCNC(=O)NCCCC(N)=O)c(C)c1`, the INHIBITION was determined as -18.6%.

As for `Cc1oncc1C(=O)N1CC[C@@H]2[C@@H]1CC(=O)N2Cc1cccnc1`, the INHIBITION is on record as 8.66%.

As to `CCCc1cncnc1N1CCCC2(CCC(=O)N(C3CCCC3)C2)C1` (stereo not given), the INHIBITION was 32.4%. For the compound `Cc1ccc(C(=O)NS(=O)(=O)c2ccccc2C)c(=O)[nH]1`, the INHIBITION is given as 24.6%. As for `CCn1cc2c(n1)C(COCC1CC1)CN(C(=O)c1ccco1)C2` (stereo not given), the INHIBITION worked out at -78.9%. For `CO[C@@H]1CCN(Cc2ccoc2)[C@@H]2CN(Cc3ccco3)C[C@@H]21` the value was 45.2%; for `CC1CN(C(=O)Nc2ccc(Cl)c(C(=O)NC3CC3)c2)CC(C)(C)O1` (stereo not given), 31.9%.

For the compound `COCCNC(=O)Cc1cnc(-n2cccc2)s1`, the INHIBITION is 41.1%. For `CN(C)CCN(Cc1ccccc1)C(=O)C1=NNC(=O)CC1` the value was 18%. For `NC(=O)c1cc2c(nc1-c1ccoc1)CCC2` the value was 30.3%; for `C=C(C)COc1ccc(C(=O)NCC2CC(CC)=NO2)cc1` (stereo not given), 6.26%. For `CCc1cc(NC2CCS(=O)(=O)C2)nc(N2CCCCC2)n1` (stereo not given) the value was 52.6%. Turning to `COCc1nnc(NC(=O)c2cn(C(C)C)c3ccc(OC)cc23)s1`, the INHIBITION stood at -42.5%.

As to `NCC1CN(C(=O)c2cccc(-n3cccn3)c2)CCO1` (stereo not given), the INHIBITION was 40.5%. For `O=C(COC[C@@H]1CC[C@H]2[C@H](CCN2Cc2ccco2)O1)N1CCCC1` the value was -54.9%; for `O=c1c2c[nH]c(N3CCOCC3)nc-2cn1Cc1cccc(F)c1`, 33.4%. In the case of `O=C1CC2(CCN(Cc3ccc(-c4ccccc4)s3)C2)C(=O)N1` (stereo not given), the INHIBITION was 21.2%.

As to `CCN(C)C(=O)c1ccc(N(C)Cc2cc(-c3cccnc3)no2)nc1`, the INHIBITION was determined as 34%. For `Cc1nc(NC(=O)OC(C)(C)C)sc1C(=O)O` the value was 46.6%; for `COc1cccc(OCC(=O)NS(=O)(=O)c2cccnc2)c1`, -19.05%; for `O=C(c1cncc(Br)c1)N1CCCc2c(F)cc(F)cc21`, 0.705%. On to `O=C(c1ccnnc1)N1CC[C@H](OCC2CC2)[C@@H]1Cc1ccncc1`, for which the INHIBITION was 66.2%. As to `CC(=O)NCCCNC(=O)N1CCN(c2cc(F)ccc2F)CC1`, the INHIBITION stood at -15%. For `O=C(N1CCCCC1)N1CCN(CC(O)c2ccccc2)CC1` (stereo not given) the value was 56.4%; for `CN(C)C(=O)N1CCC2(CC1)COCCN(c1ncccn1)C2`, -30%; for `CC(C)Nc1nc2c(c(NC3CC3)n1)CCN(Cc1nccn1C)CC2`, 60.3%. With `O=c1oc(-c2ccc(F)cc2)nn1CC1CCOC1` (stereo not given), the INHIBITION is recorded as 62.3%. For `NC(=O)CN1CCC2(CC1)C[C@@H](O)[C@H](c1ccccc1)NC2=O` the value was 53.2%; for `CC(C)NC(=O)C1CN(C(=O)Cc2cccc(F)c2)CC12CCOCC2` (stereo not given), 10%; for `CNC(=O)C1CN(C(C)C)CCN1c1ncccn1` (stereo not given), 47.1%. For `CNC(=O)CCN(C)c1nc(-c2ccncc2)nc2c1CCNC2` the value was 35.8%; for `CSCCc1c(-c2ccccc2)ncn1CC(C)(C)N1CCCC1`, 26.7%. Turning to `Cc1ccc(-c2nc(CC(=O)N3CCCC(NC(=O)C(C)C)C3)cs2)o1` (stereo not given), the INHIBITION turned out to be 51.7%.

Take `COC[C@@]12CC[C@@H](N3CCOCC3)C[C@H]1CCN(c1cnccn1)C2`: the INHIBITION is -15.1%.

Turning to `COCCNC(=O)NC(C)COc1ccc(F)cc1F` (stereo not given), the INHIBITION turned out to be -2.48%.

On to `CCc1c(C)nc(N)nc1NCCSCc1[nH]cnc1C`, for which the INHIBITION turned out to be 69.4%. Regarding `CS(=O)(=O)N1CCC2(CC1)CC(NCc1ccccn1)c1ccccc12` (stereo not given), the INHIBITION is 45.7%.

As to `O=C(O)CSc1nnc(-c2cn[nH]c2)n1-c1ccccc1C(F)(F)F`, the INHIBITION is 90.8%. For `COc1cccc(-c2noc(C3CCN(Cc4ccccc4F)C3)n2)c1` (stereo not given) the value was 84.2%; for `Cc1ccc2c(n1)N(CC1CC1)CCN(C(=O)NC1CC1)C2`, 30.3%. As for `Cc1ccc(C(N)c2cccc(S(C)(=O)=O)c2)cc1` (stereo not given), the INHIBITION was 38.7%. For `CN1[C@H](CO)C[C@H](CNCc2ccc(Cl)c(F)c2)[C@@H]1c1ccccc1F` the value was 53.5%; for `O=C(c1ccc[nH]1)N1Cc2nccn2CC(Cn2ncccc2=O)C1` (stereo not given), -87.3%. For `CN1CCCc2cc(-c3cncn3CCNC3CCS(=O)(=O)C3)ccc21` (stereo not given) the value was 32.3%; for `COCCCNC(=O)Nc1cccc(Cl)c1-n1cccn1`, -31.5%. For `COc1ccc(NCC2(O)CCNCC2)cc1OC` the value was 62.7%. On to `O=C(COCC1CC1)Nc1ncn(CC(=O)N2CCCCCC2)n1`, for which the INHIBITION is given as -32.4%. As to `CCCc1n[nH]c(C2CN(CCNS(C)(=O)=O)CCO2)n1` (stereo not given), the INHIBITION is reported as -69%.

Turning to `CCC(C)NC(=O)c1cc(S(N)(=O)=O)c(Br)s1` (stereo not given), the INHIBITION came to 14%. For `CCC(O)CN1CCN(C(=O)c2cccn2Cc2cccnc2)CC1` (stereo not given) the value was 7.12%. Consider `CS(=O)(=O)c1snnc1C1CCCN(Cc2ccncc2)C1` (stereo not given), for which the INHIBITION is recorded as 9.93%. As to `Cn1cc(-c2nnn3c2COC(CNCC2CCOCC2)C3)cn1` (stereo not given), the INHIBITION amounted to 5.67%. In the case of `CC(C)c1nc(C2CCCN(C(=O)c3ccc4nncn4c3)C2)no1` (stereo not given), the INHIBITION was -43.6%. For `O=C(C1CCC1)N1CCCC(c2cccc(-n3ccnc3)n2)C1` (stereo not given) the value was 29.3%; for `CC(=O)N(Cc1ccoc1)C1CCCCC1`, -29.5%; for `O=C(c1ccncc1F)N1CC2CC1(C(=O)N1CCCC1)C2`, 58%. As for `N#Cc1cccc(C(=O)N2C[C@@H]3CC[C@H]2CN(C(=O)C2CCC2)C3)c1`, the INHIBITION is reported as 28.5%. Turning to `CC(C)(C)c1coc([C@@H]2COCCN2Cc2ccccc2)n1`, the INHIBITION was determined as 3.25%.

Take `CN(C)Cc1cnc2n1CCN(Cc1ccsc1)CC2`: the INHIBITION stood at 16.8%. Take `COc1cc(N2CCN(Cc3ccc(C)o3)C(CCO)C2)nc(N)n1` (stereo not given): the INHIBITION is reported as 35.2%. For `c1csc(CN2CCO[C@H]3[C@H](OCC4CCCC4)CC[C@@H]32)n1` the value was 41.2%; for `CN(C)CCOc1cccc(CN2CCCC3(C2)CN(C)C(=O)O3)c1` (stereo not given), 20.9%. For `Cn1cc(CN2CCC(c3cc(COc4cccc(Cl)c4)[nH]n3)C2)cn1` (stereo not given) the value was 21.955%; for `CC(NC1(CNC(=O)CC(C)(C)C)CCOCC1)c1ccccc1` (stereo not given), -6.75%. With `CC(C)c1cc(C(=O)N2CCc3ccccc3C2C(=O)O)nn1C` (stereo not given), the INHIBITION is reported as -28%. For `CCC(c1nc(C(C)C)nn1-c1ccncc1C)n1cccn1` (stereo not given) the value was 57.2%; for `Cc1cccc(CN2CCc3ncnc(Oc4cccnc4)c3CC2)n1`, 18.5%; for `CCOC(C)c1nccn1Cc1cc(C)on1` (stereo not given), 26.4%. For `CC(C(=O)NCCN1CCOCC1)n1cncn1` (stereo not given) the value was -2.33%; for `COc1ccc(CNc2nncs2)cc1F`, 8.05%. For `Cc1cccc(CN2CCC3(CCCN(C(=O)NC4CC4)C3)C2=O)n1` (stereo not given) the value was 0%; for `CN(Cc1noc2c1CCCC2)C(=O)Nc1ccc2oc(=O)n(C)c2c1`, 36.4%; for `N#Cc1ncn(CCS(=O)(=O)c2ccccc2)n1`, 65.4%.

In the case of `CN(CCc1ccccn1)C(=O)Nc1cccnc1N1CCCC1`, the INHIBITION was found to be 44.7%. Turning to `COc1ccc(C2CC(=O)Nc3c2cnn3C2CCCC2)cc1` (stereo not given), the INHIBITION is given as -9.67%. For `CCOc1c(F)cccc1C(=O)N(C)CCn1cccn1` the value was -27.6%; for `CN(C)C(=O)CN1CCCC1c1cccc(Cc2ccccc2F)n1` (stereo not given), 42.6%. As to `CN(C)c1ccc(CNCc2ccc(N3CCOCC3)cc2)cn1`, the INHIBITION is reported as -0.551%. For the compound `Cc1ccc(S(C)(=O)=O)cc1C(=O)N1CCCC(n2cncn2)C1` (stereo not given), the INHIBITION is recorded as -12.1%. For `CCc1nc(NC(=O)N(C)Cc2ccoc2)nn1C` the value was 63.6%; for `COc1cc(CCC(=O)N2CCC(c3cncc(C)n3)CC2)on1`, 14.85%; for `CSCCCNC(=O)c1coc(Cn2cnc3ccccc32)n1`, 25.1%. As for `Cc1cccc(OCC(=O)NS(=O)(=O)Cc2ccccc2)c1`, the INHIBITION was determined as 22.9%.

As to `O=C1COC2(CCN(c3cccc(F)c3)CC2)CN1Cc1ccccn1`, the INHIBITION is listed as 42.3%. Take `Cc1cccn2c(=O)cc(CN3CCCC3Cn3cncn3)nc12` (stereo not given): the INHIBITION is given as -30.7%. Consider `CC(C)c1cc(C2CCCN2C(=O)CN2C(=O)CCNC2=O)no1` (stereo not given), for which the INHIBITION is reported as 5.91%. For `CCn1c(=O)[nH]c2cn(-c3cccc(Cl)c3)c(=O)n21` the value was -35.5%. As for `CC(C)CN1CCN(C(=O)c2[nH]nnc2Nc2ccccc2F)CC1`, the INHIBITION is 64%.

Turning to `O=C(CN1C[C@@H]2CC[C@H]1CN(Cc1ccccn1)C2)NCc1cccs1`, the INHIBITION is 51.1%. `O=c1[nH]c(COc2cccc(F)c2)nc2c1CCNC2`: the INHIBITION was found to be 15.8%.
